Hits are enriched below; roughly 1% of the tested compounds scored in any of these assays.
NPR2 activator = GC-B (human) receptor activation; activation, % at 10 µM; HEK293-GC-B cells, CNP EC30, cGMP TR-FRET; 0% at EC30 CNP, 100% saturating CNP; actives 0.11% (n = 370,000); AID 1920062;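 active means activation at 10 µM reaching about 35% in either raw or pattern-adjusted values, limit read from the data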
Target sequence (P20594 whole entry, looked up): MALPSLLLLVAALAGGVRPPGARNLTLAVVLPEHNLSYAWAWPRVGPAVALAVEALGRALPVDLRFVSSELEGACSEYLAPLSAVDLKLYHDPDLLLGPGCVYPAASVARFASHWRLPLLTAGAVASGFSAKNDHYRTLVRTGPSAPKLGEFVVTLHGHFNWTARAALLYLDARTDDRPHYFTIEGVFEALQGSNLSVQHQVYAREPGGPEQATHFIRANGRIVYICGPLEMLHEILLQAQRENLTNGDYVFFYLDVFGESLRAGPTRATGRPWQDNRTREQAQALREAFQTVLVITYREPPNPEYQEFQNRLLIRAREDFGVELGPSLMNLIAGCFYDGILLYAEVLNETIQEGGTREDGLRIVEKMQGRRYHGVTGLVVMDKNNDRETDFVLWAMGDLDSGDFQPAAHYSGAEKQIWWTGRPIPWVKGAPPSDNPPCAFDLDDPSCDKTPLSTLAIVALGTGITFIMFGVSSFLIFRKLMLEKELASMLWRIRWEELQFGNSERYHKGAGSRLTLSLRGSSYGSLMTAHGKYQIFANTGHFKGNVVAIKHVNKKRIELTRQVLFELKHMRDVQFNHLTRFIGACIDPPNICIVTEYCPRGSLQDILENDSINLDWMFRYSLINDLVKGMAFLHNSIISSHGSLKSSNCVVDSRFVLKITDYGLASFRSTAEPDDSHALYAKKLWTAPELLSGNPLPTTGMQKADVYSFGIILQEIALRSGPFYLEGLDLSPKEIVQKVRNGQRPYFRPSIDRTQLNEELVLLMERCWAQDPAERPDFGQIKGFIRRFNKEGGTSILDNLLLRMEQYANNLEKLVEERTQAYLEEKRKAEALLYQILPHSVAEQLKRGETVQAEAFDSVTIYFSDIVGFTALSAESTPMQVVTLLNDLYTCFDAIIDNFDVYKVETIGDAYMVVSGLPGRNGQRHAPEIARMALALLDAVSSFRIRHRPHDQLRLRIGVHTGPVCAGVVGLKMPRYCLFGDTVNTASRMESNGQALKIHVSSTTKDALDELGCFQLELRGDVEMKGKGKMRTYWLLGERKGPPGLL
NPR1 activator = GC-A (human) enzyme activation. HEK293 GC-A cells, cGMP TR-FRET, EC30 ANP; 0% at EC30 ANP, 100% saturating ANP. activation, % at 10 µM. actives 0.14% (n = 370,000). AID 1671463; in the data active means activation above about 40%
HSV replic up = increases HSV replication in cells; HSV replication augmentation in cells, fold increase; maximum fold increase; actives 0.005% (n = 220,000); in the data active means maximum fold increase above about 1.5; inconclusive means no clear call, values can overlap the other calls; tested in PC3 cells
TAG inh = inhibitors of triacylglycerol accumulation; H9c2 cells, Nile Red lipid (TAG) fluorescence; cells loaded with 200 µM oleic acid; AID 651582; actives 0.66% (n = 230,000); inhibition, % at 12.5 µM;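 active means pattern-corrected inhibition of lipid staining of at least 50% with the nuclear-stain viability signal not falling by more than 50%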;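 further: 0% = DMSO wells and 100% = triacsin C control wells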
A1 inh = inhibitors of the anti-apoptotic protein A1, read as caspase activation; actives 0.066% (n = 330,000); MEF A1-2A-BIM cells, Caspase-Glo 3/7 luminescence, 3 h; percent of clofoctol response, vehicle zero; caspase activation, % (concentration not given with the values); AID 2462;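 active means over half of replicate activation scores above 10%, or exactly half above 10 with the replicate mean above 10; inconclusive means replicate mean below 10 yet half the replicates above 10; inactive means over half of replicates below 10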
Efflux pump mplx = blocks antifungal efflux pumps in multiplex yeast assay | actives 0.44% (n = 330,000) | inhibition, % at 10 µM | S. cerevisiae Candida pump triplex, Nile Red efflux;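 active means plate passing quality check with inhibition over a set limit, or well fluorescence over plate mean plus 4 SD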;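 further: Nile Red retained in pooled yeast measured as flow cytometry median fluorescence; 0% = buffer negative control and 100% = Enniatin B positive control; higher means more Nile Red kept so more efflux inhibition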
Starred values were filed as active, the others as inactive; i = inactive; ? = inconclusive; . = not tested or not shown; ! = a repeat was not active.

SMILES	NPR2 activator	NPR1 activator	HSV replic up	TAG inh	A1 inh	Efflux pump mplx
CCCCCCCCNS(=O)(=O)CC1NCc2ccc(C)cc21 (centres undefined)	1	0	.	.	.	.
CCN(CC)c1ncnc2c1cnn2Cc1ccc(C)cc1	38*	27	.	.	1	0
OCCCNc1cc(-c2ccnc(Nc3cccc(Cl)c3)n2)ccn1	3	15	i	90*	-2	0
N#Cc1ccc(Cn2ccc3ccc(-c4ccc5ccn(Cc6ccccc6)c5c4)cc32)cc1	-4	-2	.	.	.	.
O=C(CSc1nc2ccccc2c(=O)[nH]1)NC1CCCCC1	-10	1	.	.	.	.
CN1CCN(c2cc(-c3cc(O)c4ncccc4c3)ccn2)CC1	-1	3	.	77*	1	0
COC(=O)C1=C(C)N(Cc2ccccc2)C(=NCc2cccc(Cl)c2)N[C@H]1c1cccc(F)c1	.	.	.	120*	0	0
CCOc1cccc(C(=O)Nc2cccc(-c3nnc(-c4ccccc4)o3)c2)c1	2	2	i	.	0	0
c1csc(-c2nnc(SCc3cccc4ccccc34)o2)c1	-2	-2	.	.	.	.
O=C(O)C1Sc2[nH]c(=O)sc2C2c3cc(Cl)ccc3OC(=O)C12 (centres undefined)	1	7	i	.	0	0
COc1ccc(COc2cc(-c3cccc(OC)c3)nc3ccc(NC(C)=O)cc23)cc1	68*	54*	i	-8	0	0
O=C(Nc1nc(-c2ccc(S(=O)(=O)N3CCCCCC3)cc2)cs1)c1cccs1	2	2	i	51*	0	0
Cc1ccc(N=Nc2ccc(O)c(P(=O)(c3ccccc3)c3ccccc3)c2)cc1	-4	50*	i	0	1	0
CCOc1ccc2nc(NCCNC(=O)Nc3cccc(C)c3)c(C#N)cc2c1	-6	1	i	15	7.5*	0
CCn1ncc(Br)c1C(=O)Nc1ccc(F)c([N+](=O)[O-])c1	35*	28	i	.	0	-1
O=C(Nc1ccc(Cl)c(Cl)c1)Nc1ccon1	-5	-2	.	13	-1	6.5*
O=C(CC1CC2CCC1C2)N1CCN(S(=O)(=O)c2ccccc2C(F)(F)F)CC1 (centres undefined)	3	3	.	-6	8.6*	0
CCOC(=O)CC[C@@H]1CC[C@]2(CCCN(C(=O)c3ccco3)C2)O1	8	0	.	.	.	.
O=C(OC1CCOC1=O)c1ccc(CO)cc1 (centres undefined)	-3	1	.	.	-1	0
Cc1ccc(Cn2cc(CN(C(C)(C)C)S(=O)(=O)c3ccccc3Br)nn2)cc1	5	2	.	.	.	.
O=C(O)[C@H]1CCCN1C(=O)c1ccccc1N1C(=O)[C@@H]2Cc3c([nH]c4ccccc34)C(c3cccc(Cl)c3)N2C1=O (some centres undefined)	35*	22	.	.	0	0
CC(C)c1cccc(-c2ccc3c(c2)S(=O)(=O)c2cccc(C(=O)NCc4ccccc4Cl)c2C3=O)c1	.	.	.	2	12*	0
Clc1cccc(-c2cc3nc4c(c(N5CCOCC5)n3n2)CCCC4)c1	-2	1	i	.	-1	1
O=c1n(Cc2ccccc2Cl)c2sc3c(c2c2ncnn12)CCCC3	39*	25	.	13	.	.
COc1cc(NC(=O)c2ccno2)cc(C(=O)Nc2cccc(C(F)(F)F)c2)c1	5	3	i	-2	0	0
SMILES	NPR2 activator	NPR1 activator	HSV replic up	TAG inh	A1 inh	Efflux pump mplx
COCCNC(=O)/C(C#N)=C/c1cccc(/C=C(\C#N)C(=O)NCCOC)c1	25	42*	i	.	0	0
COC(=O)CSc1nc(N)c2c3c(sc2n1)C(c1ccccc1)SC(c1ccccc1)C3 (centres undefined)	.	.	?	.	16*	0
CC1=C(C(=O)N2CCOCC2)C(c2ccc(C)cc2)NC(=S)N1 (centres undefined)	65*	59*	i	-4	1	0
NC1=C(Cl)C(=O)c2ccccc2C1=O	-15	-4	.	66*	.	.
Cc1ccc(CNC(=O)CCNS(=O)(=O)c2ccc3c(c2)c(=O)n(C)c(=O)n3C)cc1	1	-4	i	.	0	3
CCNC(=S)N(CCc1ccccc1C)Cc1cc2cc(OC)c(OC)cc2[nH]c1=O	2	2	i	.	0	0
Cc1cc(C)cc(N(CC(=O)NC2CCC(C)CC2)S(=O)(=O)c2ccc(C(C)(C)C)cc2)c1 (centres undefined)	7	2	.	.	.	.
Cc1ccc(Cc2c(-c3ccc(Cl)cc3)nc3cc(C)ccn23)cc1	48*	36	.	2	.	.
CCCC1CCC2(CCCN2CCOC(=S)Nc2cccc(Cl)c2)CC1 (centres undefined)	-3	0	.	.	.	.
O=C1C=C(c2ccc3[nH]ccc3c2)C[C@@H](c2ccc(F)cc2)C1	36*	3	.	-23	1	0
O=C(c1ccc(Br)cn1)N1CCC(Oc2cccnc2)CC1	-1	1	.	.	.	.
CC(=O)c1cc(C(=O)NC2CCCc3c2cnn3-c2cc(C)cc(C)c2)[nH]n1 (centres undefined)	0	-2	.	-12	0	0
CCN(CC)C(=O)CC[C@@H]1CC[C@]2(CCCN(C(=O)c3ccccc3)C2)O1	-6	3	.	.	.	.
COc1cc(C2NCC(c3ccc(Cl)cc3Cl)c3c2[nH]c2ccccc32)cc(OC)c1OC (centres undefined)	-11	86*	i	.	0	0
CCOC(=O)[C@@]12CCCC3=C1N(CCC3)C(=O)[C@H]2CC(=O)N1CCSCC1	-3	1	.	.	.	.
Cc1cn(-c2cc(C(=O)Nc3ccc(C)c(NC(=O)C(=O)c4c[nH]c5ccccc45)c3)cc(C(F)(F)F)c2)cn1	1	2	i	124*!	0	0
COc1ccc(-n2c(SCC(=O)Nc3ccc(OCc4ccccc4)cc3)nnc2-c2ccc(C)cc2)cc1	-2	2	.	.	.	.
Cc1cccc2sc(NC(=O)CN(C)S(=O)(=O)c3cccs3)nc12	-1	42*	i	35	0	0
CCN1CCN(Cc2ccc(NC(=O)c3cc(NC(=O)c4cc(-c5ccc(OC)cc5)n[nH]4)cc(OC)c3)cc2C(F)(F)F)CC1	-4	-4	i	69*	-1	0
CC(=O)Nc1ccc(NC(=O)CSc2nnc(-c3n[nH]c4c3CCC4)n2N)cc1	-1	3	.	.	.	.
CCN1CCCCC(NC(=O)c2ccccc2OC)C1=O (centres undefined)	9	-1	.	.	.	.
CCCc1cn(-c2ccc3c(c2)[C@@]2(CC(=O)N(C)C2c2ccccc2)C(=O)N3CC(C)C)nn1 (some centres undefined)	5	0	.	.	.	.

Screens (PubChem BioAssay)
